Assay [1] is described as follows: NCI Yeast Anticancer Drug Screen. Data for the rad50 strain (AID 155).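 Further: 0% = growth of vehicle-only cultures of the same strain.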 The settings on record: S. cerevisiae rad50 strain growth inhibition; at 50.0 µM; active compounds read high. A digest of the protocol:
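A DNA repair-deficient yeast mutant serves as the test organism; compound-induced growth inhibition is calculated against vehicle-treated cells.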

Assay [2] in a line: NCI Yeast Anticancer Drug Screen. Data for the mec2-1 strain (AID 157). As to conditions: S. cerevisiae mec2-1 strain, at 50.0 µM, active compounds read high. The essentials: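 Growth inhibition is read against vehicle-treated controls after compound exposure of the mec2-1 yeast strain, which is defective in DNA damage repair or cell cycle control.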
Assay [3] is described as follows: NCI Yeast Anticancer Drug Screen. Data for the sgs1 mgt1 strain (AID 161).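 Further: 0% = growth of cultures given vehicle only.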 As to conditions: S. cerevisiae sgs1 mgt1 strain, at 50.0 µM, active compounds read high. The essentials: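 Growth of a repair-deficient yeast mutant was monitored after compound treatment and expressed as inhibition relative to vehicle-treated cultures.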
Assay [4] is described as follows: NCI Yeast Anticancer Drug Screen. Data for the cln2 rad14 strain (AID 165).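 Further: 0% = growth equal to vehicle treated cultures.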 The settings on record: S. cerevisiae cln2 rad14 strain, at 50.0 µM, active compounds read high. The essentials:
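Growth inhibition, relative to vehicle-treated controls, is the read-out. The test organism is a yeast strain with defined genetic alterations, cln2 rad14.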

A short description of assay [5]: NCI Yeast Anticancer Drug Screen. Data for the bub3 strain (AID 167). The settings on record: S. cerevisiae bub3 mutant strain, at 50.0 µM, active compounds read high. The essentials: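 Inhibition values come from growth of compound-treated mutant yeast normalised to vehicle-treated controls.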
Assay [6] can be described thus: NCI Yeast Anticancer Drug Screen. Data for the mlh1 rad18 strain (AID 175). The settings on record: S. cerevisiae mlh1 rad18 strain growth inhibition; at 50.0 µM; active compounds read high. The essentials: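 Cells of a genetically altered yeast strain, deficient in DNA damage repair, were treated with compound. Their growth was then compared with that of vehicle-treated cultures to give inhibition.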

Compounds without any hit were thinned out: in the full panel of roughly 79,000, 15% have a hit. Unmarked numbers belong to inactive results. The source made the active and inactive calls. No stated cut-off is given here; in the data, active means growth inhibition above about 70%; inactive means the rest.

With `Cc1nc(N)nc(C)c1N=Nc1cc(Br)ccc1Br`, the growth inhibition in assay [1] is 26.1%; in assay [2], -14.1%; in assay [3] it was -15.4%; in assay [4], -13.7%; in assay [5] it was 0.35%; in assay [6] it was -7.6%.

For the compound `COC/C(=N/Nc1ccc([N+](=O)[O-])cc1[N+](=O)[O-])C(C)(C)C`, the growth inhibition is -2.8% in assay [1]; 16.4% in assay [2]; 8.6% in assay [3]; -26.3% in assay [4]; -20.9% in assay [5]; -16.8% in assay [6].

In the case of `CC#CCCC1CCCCNC1=O` (stereo unspecified), the growth inhibition is 0.8% in assay [1]; -16.9% in assay [2]; 27.1% in assay [3]; 12.1% in assay [4]; 26.5% in assay [5]; 3.7% in assay [6].

Take `CC(C)=C1C=C(C(C)(C)C)C(=O)C(C(C)(C)C)=C1`: the growth inhibition is 29.9% in assay [1]; -5.9% in assay [2]; -1.8% in assay [3]; 17.4% in assay [4]; 9.15% in assay [5]; 28.4% in assay [6].

On to `Nc1ccc([N+](=O)[O-])cc1F`, for which the growth inhibition in assay [1] is -18.6%; in assay [2], -9.05%; in assay [3] it was -9.85%; in assay [4], -20.9%; in assay [5] it was 3.95%; in assay [6], -0.95%.

For `CN1N=C(c2ccccc2O)/C(=C/c2c(-c3ccccc3O)[nH]n(C)c2=O)C1=O`, the growth inhibition in assay [1] is 6.85%; in assay [2] it was -0.55%; in assay [3], -6.1%; in assay [4] it was 0.75%; in assay [5] it was 4.6%; in assay [6] it was 31.9%.

As to `Nc1nc(N)c2c(n1)Nc1ccc(Cl)nc1S2`, the growth inhibition in assay [1] is 94.2% (active); in assay [2], 69.3%; in assay [3], 89.1% (active); in assay [4], 52.2%; in assay [5], 81.1% (active); in assay [6], 93.8% (active).

Take `CC(C)c1cc(C(C)C)c(Cc2c(C(C)C)cc(C(C)C)cc2C(C)C)c(C(C)C)c1`: the growth inhibition in assay [1] is 15%; in assay [2], 14.2%; in assay [3], 0.3%; in assay [4] it was 0.55%; in assay [5], -2%; in assay [6], 20.3%.

Regarding `COc1ccc(-c2cc(-c3ccccc3)n[nH]2)cc1`, the growth inhibition is 24% in assay [1]; 27.7% in assay [2]; 43.8% in assay [3]; -13.9% in assay [4]; 47.9% in assay [5]; 33.4% in assay [6].

Turning to `N#CC(NC(=O)NCCCl)c1ccccc1` (stereo unspecified), the growth inhibition was -8.8% in assay [1]; -12.2% in assay [2]; -1.4% in assay [3]; -41.1% in assay [4]; 11.4% in assay [5]; 2.6% in assay [6].

`CCCc1ccccc1[N+](=O)[O-]`: the growth inhibition in assay [1] was 0.25%; in assay [2], -14.9%; in assay [3] it was -10.5%; in assay [4], -4.35%; in assay [5] it was 8.7%; in assay [6], -7.1%.

For the compound `COc1ccc2c(c1)[n+]([O-])c(/C(C)=N/NC(N)=S)c(C)[n+]2[O-]`, the growth inhibition in assay [1] is 65.6%; in assay [2], 12.2%; in assay [3], 41.6%; in assay [4], 11.4%; in assay [5], 61%; in assay [6], 47.1%.

Regarding `Nc1nc2ncn(CC(O)COC(=O)c3ccccc3)c2c(=O)[nH]1` (stereo unspecified), the growth inhibition in assay [1] was 23.8%; in assay [2], -8.85%; in assay [3], 27.3%; in assay [4] it was 28.3%; in assay [5], 27.4%; in assay [6], 39.2%.

For `COC(=O)/C(C#N)=C1\CCC(OC)N1` (stereo unspecified), the growth inhibition is -4.25% in assay [1]; 6.95% in assay [2]; -21.2% in assay [3]; 3.7% in assay [4]; -13.1% in assay [5]; -24.9% in assay [6].

`Cc1ccc2nc(N(C)C)cc(N(C)C)c2c1`: the growth inhibition is -7.1% in assay [1]; 6% in assay [2]; 0.2% in assay [3]; -100% in assay [4]; -4.1% in assay [5]; 7.9% in assay [6].

With `CSCCC(NCCC#N)C(=O)O` (stereo unspecified), the growth inhibition was -7.05% in assay [1]; 19.4% in assay [2]; 8.45% in assay [3]; -12.9% in assay [4]; -27.9% in assay [5]; 2.85% in assay [6].

On to `Nc1ncnc(N)c1NC(=O)c1ccc(SCc2ccccc2)cc1`, for which the growth inhibition in assay [1] is -7.15%; in assay [2], 20.9%; in assay [3], 27.5%; in assay [4], -21.2%; in assay [5], 22.5%; in assay [6], 22.2%.

In the case of `CC(=O)[C@H]1CC[C@H]2[C@@H]3CCC4=CC(=O)CC[C@]4(C)[C@H]3C[C@H](OS(=O)(=O)c3ccc(C)cc3)[C@]12C`, the growth inhibition in assay [1] is 20.3%; in assay [2], 18.1%; in assay [3], 31.2%; in assay [4], 38.7%; in assay [5], 12.1%; in assay [6] it was 15.4%.

As for `COC(=O)/C=C(\C)CC/C=C(\C)CCC1OC1(C)C` (stereo unspecified), the growth inhibition in assay [1] is 11.9%; in assay [2], 44.1%; in assay [3] it was 84.7% (active); in assay [4], 57.3%; in assay [5] it was 77.5% (active); in assay [6], 81.1% (active).

Take `COc1cc(C=O)c(-c2c(C=O)ccc3c2OCO3)c(OC)c1OC`: the growth inhibition in assay [1] is 24.4%; in assay [2], -1.9%; in assay [3], 30.2%; in assay [4], 18.1%; in assay [5], 26%; in assay [6], -1.5%.

For `CC(=O)NC1=C/C(=C/COC(C)=O)OC1=O`, the growth inhibition was 22.6% in assay [1]; -9.9% in assay [2]; 11.8% in assay [3]; -57% in assay [4]; 5.8% in assay [5]; 8.75% in assay [6].

Values taken from PubChem BioAssay (NCI).
